# TSHR ag: agonists of human thyroid stimulating hormone receptor. P16473. HEK293-CNG-TSHR cells (CNG channel as cAMP sensor), membrane potential dye, cAMP. Potency, µM (highest dose often 57.1 µM), inactives show at the highest dose activation, usual class: activators. 73,000 compounds, 0.48% hits. AID 926; active means well fitted activation curve with a large enough effect in the main read-out, with a control signal flat, not every such curve was filed as active; inconclusive means small, poorly fitted or top-dose-only effect, or a change in a side signal; inactive means no such curve, though single readings can be large or run the other way; % of control where 0% means no effect;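 further: the control signal comes from parental cells without the receptor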
# Target sequence (P16473 whole entry, looked up): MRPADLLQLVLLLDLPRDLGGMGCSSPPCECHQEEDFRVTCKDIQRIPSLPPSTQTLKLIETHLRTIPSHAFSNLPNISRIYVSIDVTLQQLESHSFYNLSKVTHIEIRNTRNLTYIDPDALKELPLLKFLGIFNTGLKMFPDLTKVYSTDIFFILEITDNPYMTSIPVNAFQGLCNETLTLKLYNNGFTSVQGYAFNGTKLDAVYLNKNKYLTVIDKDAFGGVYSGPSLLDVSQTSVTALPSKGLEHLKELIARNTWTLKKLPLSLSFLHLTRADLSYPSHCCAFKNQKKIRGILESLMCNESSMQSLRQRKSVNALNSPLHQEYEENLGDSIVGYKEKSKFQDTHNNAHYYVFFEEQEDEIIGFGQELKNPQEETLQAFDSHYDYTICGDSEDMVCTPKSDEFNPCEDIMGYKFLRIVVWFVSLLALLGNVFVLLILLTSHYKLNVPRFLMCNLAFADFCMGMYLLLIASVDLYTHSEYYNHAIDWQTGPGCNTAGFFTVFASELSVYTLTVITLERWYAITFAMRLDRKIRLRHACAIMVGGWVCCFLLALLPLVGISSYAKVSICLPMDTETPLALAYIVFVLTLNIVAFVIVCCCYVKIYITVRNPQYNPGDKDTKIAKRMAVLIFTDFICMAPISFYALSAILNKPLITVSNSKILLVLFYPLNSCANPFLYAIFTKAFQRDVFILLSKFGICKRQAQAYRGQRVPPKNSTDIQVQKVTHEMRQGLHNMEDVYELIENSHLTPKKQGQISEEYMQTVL
#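 cAMP rise detected as CNG-channel membrane depolarization by fluorescent dye (emission 590 nm), 30 min after compound, following 60 min dye loading containing 100 uM RO 20-1724 at room temperature. Cells: TSHR/CNG HEK 293, with parental CNG HEK 293 as control.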
# DNA Pol III inh: DNA polymerase III holoenzyme inhibition. reconstituted DNA polymerase III holoenzyme replication, biochemical. Potency, µM (series often up to 57.1 µM), inactives show top-dose activity change, negative = inhibition. 71,000 compounds, 0.25% hits; further: on the % scale 0 is the no-effect control and ±100 the full control effect
#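 Reconstituted *E. coli* holoenzyme (0.35 nM Pol III, 1 nM beta, 154 nM SSB, 2 nM primase) was preincubated with compound for 15 min at RT. Synthesis on 1.4 nM ssM13Gori ran 35 min, then was stopped with PicoGreen/EDTA and read as dsDNA fluorescence.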
# Hsp90 Hop PPI: changes Hsp90-Hop TPR2A binding signal, up or down. AID 595. Potency, µM (series often up to 57 µM), inactives show at the highest dose activity change, negative = inhibition. AlphaScreen TPR2A-His6 binding biotin-Hsp90 C-terminal peptide. 71,000 compounds, 0.44% hits; active means well fitted curve in either direction with a large enough effect; inconclusive means small, poorly fitted or top-dose-only effect, or another doubt; further: on the % scale 0 is the no-effect control and ±100 the full control effect
# HEK293 cAMP ctrl: counter-screen for TSHR agonists: cAMP increase in parental HEK293 | parental HEK293 CNG cAMP sensor, membrane potential fluorescence | AID 938 | 73,000 compounds, 2.5% hits | Potency, µM (top dose mostly 57.1 µM), for the others: top-dose activation, most hits filed as activators; further: % of control where 0% means no effect; nearly all actives have a fitted effect of over 55% in size
#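 Parental HEK 293 cells stably expressing a modified CNG channel (no TSHR) report cAMP rise as membrane depolarization. Membrane potential dye with 100 uM RO 20-1724 was loaded for 60 min at room temperature, then compound added for 30 min; fluorescence read at 590 nm.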
# Tau filament bind: tau filament binding; Potency, µM (top dose mostly 57.1 µM), without a hit: top-dose activity change, negative = inhibition; 71,000 compounds, 2% hits; recombinant tau filaments, thioflavin S fluorescence, 15 h; filaments grown with octadecylsulfate alongside compound; AID 596; P10636;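 further: on the % scale 0 is the no-effect control and ±100 the full control effect; actives lower thioflavin S fluorescence by blocking filaments or displacing dye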
#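 His-tagged recombinant human tau (exons 2, 3, 10; 1 uM final) fibrillized with 30 uM sodium octadecylsulfate, 15 h at 37 C, in pH 7.4 HEPES buffer with 10 uM thioflavine S and 5 mM DTT. Reduced ThS fluorescence (450/510 nm) marks activity.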
# * marks the source's active call; other numbers are inactive results; i = inactive; ? = inconclusive; · = no result shown; [ ] = remark or other dose. Compounds with a hit are over-represented: about 5.1% of the library has one in this group of screens. Unless noted, the call rests on the fitted dose curve; in most records, active means well fitted curve in the direction sought with a large enough effect; inconclusive means small, poorly fitted or top-dose-only effect, or another doubt; inactive means no such curve, though single readings can be large; an effect the other way counts as inactive or inconclusive. Potency means the concentration at half of the fitted maximal effect.
SMILES,TSHR ag,DNA Pol III inh,Hsp90 Hop PPI,HEK293 cAMP ctrl,Tau filament bind
CCOC(=O)CSc1nc2ccccc2c(=O)n1C1CCCC1,18%,-7%,-3%,-3%,-13%
c1ccc(OCCSc2nnnn2-c2ccccc2)cc1,?,8%,?,25µM*,1%
Clc1ccc2c(N3CCCC3)ccnc2c1,11%,-3%,-12%,6%,20µM*
Cc1cc(C)c(C#N)c(SCC(=O)CC(=O)OC(C)C)n1,?,-7%,3%,25µM*,13%
CCCCCCCNS(=O)(=O)c1cccc2c(Cl)cccc12,?,2%,?,?,40µM*
Cc1ccc(-c2cc(-c3ccccc3)c(C#N)c(N)n2)o1,12%,-4%,?,27%,3.2µM*
COC(=O)c1ccc(C)c(NC(=O)C2COc3ccccc3O2)c1 (stereo not drawn),26%,-4%,0%,20%,11%
COC(=O)c1ccccc1NS(=O)(=O)c1ccc2c3c(cccc13)C(=O)N2,1%[11.4 µM],2%,11%,-19%,16µM*
CC(C)(C)n1nnnc1C(c1cccs1)N1CCCc2ccccc21 (stereo not drawn),?,-5%,6%,16µM*,-6%
c1ccc2c(NCCN3CCOCC3)nc(-c3ccoc3)nc2c1,?,-5%,-9%,?,-12%
CC(=O)c1c(COC(=O)c2cccnc2)nc2ccccc2[n+]1[O-],-4%,-5%,-11%,3%,20µM*
COc1ccccc1-c1nn2c(C3COc4ccccc4O3)nnc2s1 (stereo not drawn),?,2%,1%,25µM*,58%
COc1cc2ccccc2cc1C(=O)Nc1ccc(N2CCN(C)CC2)cc1,?,-6%,-15%,-40%,3.2µM*
CC(=O)N1CCC2(CCCN(c3cccc(-c4ccccc4)c3)C2)CC1,?,-3%,-25%,?,112%
COc1ccccc1-c1cc(NCc2cccc(C)c2)ncn1,?,-4%,3%,20µM*,8%
CN1CCN(CCc2nc3cc(NC(=O)COc4ccccc4)ccc3n2C)CC1,21%,-6%,-2%,7%,-2%
c1ccc2c(NC3CCNCC3)nc(-c3ccoc3)nc2c1,3%,-16%,-10%,8%,-25%
CC(C)Cn1c(SCC(=O)c2ccc(Cl)s2)nnc1-c1ccco1,?,0%,-4%,20µM*,-17%
COc1ccc2nc(NC(=O)c3cnccn3)sc2c1,-7%,2%,-25%,-5%,5µM*
O=c1c(-c2cc(F)cc(F)c2)nc2cnc(N3CCNCC3)nc2n1C1CC1,-12%,-8%,6%,3%,177%
CC1=CC(=C2C(=O)c3ccccc3C2=O)C=C(C)N1Cc1ccco1,1%,-5%,-8%,9%,32µM*
Nc1ccc(S(=O)(=O)NCCS(=O)(=O)O)cc1,-1%[11.4 µM],-5%[11.4 µM],1%[11 µM],8%[11.4 µM],0%[11.4 µM]
Nc1nnc(CCCCc2cccs2)o1,?,·,·,0.5µM*,·
Cc1ccc2oc(-c3ccccc3)c(O)c(=O)c2c1,16%,-3%,5%,21%,32µM*
O=C(Nc1nc2ccccc2n1CCN1CCCCC1)c1ccco1,?,-3%,-9%,-40%,11%
SMILES,TSHR ag,DNA Pol III inh,Hsp90 Hop PPI,HEK293 cAMP ctrl,Tau filament bind
O=C(CSc1nnc(-c2ccco2)n1Cc1ccccc1)c1ccccc1,3%[11.4 µM],2%,-3%,19%,8%
CO[C@H]1COC(=O)C/C=C\[C@@H](C)COC(=O)[C@@H](CCSC)NC(=O)C/C=C\[C@@H]1C,-1%[11.4 µM],·,·,3%[11.4 µM],·
COC(=O)[C@@]1(Cc2ccccc2)[C@H]2c3cc(C(=O)N4CCCC4)n(C)c3C[C@H]2CN1C(=O)c1ccccc1,?,3%,-6%,?,26%
COc1ccc(CN[C@H](C)C(=O)O)cc1,1%[11.4 µM],-3%[11.4 µM],-3%[11 µM],2%[11.4 µM],-5%[11.4 µM]
Cc1cc(C)cc(N(CC(=O)O)S(=O)(=O)c2cccnc2)c1,4%,-6%,-3%,-1%,5%
O=C(CCS(=O)(=O)c1cccc2nonc12)N1CCCc2ccccc21,1%,-3%,-7%,-1%,-2%
Cc1ccc2[nH]c(=O)c(CN(Cc3nnnn3Cc3ccccc3)C3CCCC3)cc2c1,20%,-10%,?,-8%,26%
CCN(CC)c1ccc(-c2nn3c(-c4n[nH]c5c4CCC5)nnc3s2)cc1,?,-4%,19%,32µM*,408%
Cc1ccc(NC(=O)CC2Nc3ccccc3NC2=O)cc1Cl (stereo not drawn),-11%,-1%,8%,-3%,20µM*
S=C(Nc1ccccn1)c1ccccn1,-4%,-4%,10µM*,13%,25µM*
COC(=O)c1ccccc1NC(=O)CSc1nnc(-c2ccoc2C)n1C,?,0%,-4%,?,12%
CN(C)c1nc(Oc2ccc(C(=O)OCC(=O)Nc3ccccc3)cc2)nc(N(C)C)n1,?,6%[11.4 µM],-13%[11 µM],3.2µM*,i[11.4 µM]
C/C=C\C1=C(CO)C(=O)[C@@H]2OC2C1=O (stereo partly drawn),9%[11.4 µM],·,·,-1%[11.4 µM],·
Cn1cccc1C(=O)N1CCC2(CCCN(C(=O)Nc3cccc(C#N)c3)C2)CC1,5%,-6%,-5%,-7%,-8%
CCOc1ccccc1OCC(=O)Nc1ccc(N2CCCCC2)cc1,14%,-1%,-24%,5%,25µM*
COCC(=O)Nc1ccc(N(C)C)cc1,0%,-5%,-4%,7%,-4%
CCn1c(SCC#N)nc2c(c1=O)C1(CCCC1)Cc1ccccc1-2,?,-3%,1%,25µM*,21%
O=C(NC1CCCCC1)c1cc2nc(-c3ccco3)cc(C(F)(F)F)n2n1,11%,0%,1%,-3%,-26%
CC(C)c1ccccc1OCCCCCNCCO,19%,-1%,7%,19%,13µM*
CC(=O)c1cccc(NC(=O)Cc2cccs2)c1,-4%[11.4 µM],10%[11.4 µM],-6%[11 µM],3%[11.4 µM],4µM*
CN(C)c1ccc(NC(=O)CN2CCC(C(=O)c3ccc(F)cc3)CC2)cc1,4%,-1%,-16%,0%,16µM*
CC1=NN(c2ccccc2)C(=O)[C@@H]1N=Nc1ccc(S(N)(=O)=O)cc1,-22%[11.4 µM],-11%[11.4 µM],-12%[11 µM],-22%[11.4 µM],4µM*
Nc1ncnc2c1nc(Br)n2[C@H]1O[C@H]2COP(=O)(O)O[C@H]2[C@@H]1O,8%,-4%,-1%,1%,40µM*
O=C(COC(=O)c1ccccn1)Nc1nccs1,1%,-3%,-2%,1%,10%

# Source: PubChem BioAssay (National Center for Advancing Translational Sciences (NCATS))
